According to PubChem BioAssay:
Where “and” joins values, the source holds several entries; their conditions need not be identical. Identical values can stand only once. Calls of active or inactive are those of the source. Rule as the data show it, unless noted: active = nuclear beta-catenin stimulation mostly above about 4.2% (no sharp cut-off); inactive = mostly below about 10%.

Assay: liver-stage malaria parasite growth inhibition, primary screen, cell-based, HepG2, luciferase luminescence, HepG2 viability (AID 624349; in the data active = parasite load remaining mostly below about 12%, no sharp cut-off; inactive = mostly above about 10%;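 also: 100% = mean of DMSO negative control wells on the same plate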)
Conditions: P. berghei liver stage in HepG2, luciferase luminescence, concentration not given here; parasite load remaining: stronger effect = lower value; viability: measured here: HepG2 viability without parasites

SMILES | parasite load remaining | viability
CN1C[C@H](CNC(=O)OCc2ccccc2)C[C@@H]2c3cccc4c3c(cn4C)C[C@H]21 | 77.5% (inactive) and 64.4% (inactive) | 74.4% and 69.2%
CN(C)C(=S)SSC(=S)N(C)C | 69.7% (inactive) and -0.72% (inactive) | 84.1% and 106%
COP(=S)(OC)Oc1ccc(Sc2ccc(OP(=S)(OC)OC)cc2)cc1 | 25% (inactive) | 137%

Assay: stimulators of nuclear beta-catenin in C2C12, primary screen, imaging, WNT3A-conditioned medium, mouse C2C12, NPC library (AID 1117326); also: reference of the scale not given here
Conditions: at 10 µM, stronger effect = higher value

SMILES | nuclear beta-catenin stimulation
CC=CC1C(C(=O)OCc2c(F)c(F)c(COC)c(F)c2F)C1(C)C (configuration not stated) | 2.1% (inactive)
COC(=O)C(Cl)C(=O)OC | 0.3% (inactive)
CN1C[C@H](CNC(=O)OCc2ccccc2)C[C@@H]2c3cccc4c3c(cn4C)C[C@H]21 | 53.7% (active)
COc1ccc2c(c1OC)C(=O)O[C@H]2[C@@H]1c2cc3c(cc2CCN1C)OCO3 | -0.8% (inactive)
O=C1NCN(c2ccccc2)C12CCN(CCCOc1ccc(F)cc1)CC2 | 0.4% (inactive)
CN(C)C(=S)SSC(=S)N(C)C | 68.4% (active)
Fc1cc(Br)ccc1CBr | -0.7% (inactive)
COC(=O)c1ccccc1C(=O)OC | -1.6% (inactive)
CCOC(=O)c1ccccc1C(=O)OCC | -0.2% (inactive)
COP(=S)(OC)Oc1ccc(Sc2ccc(OP(=S)(OC)OC)cc2)cc1 | 5.7% (inactive)
ClC1=C(Cl)C2(Cl)C(CBr)CC1(Cl)C2(Cl)Cl (configuration not stated) | 1.7% (inactive)
COc1cccc2c1C(=O)c1c(O)c3c(c(O)c1C2=O)C[C@@](O)(C(=O)CO)CC3OC1CC(N2CCOC(OC)C2)C(O)C(C)O1 (some centres not stated) | 13.6% (active)
c1ccc2c(c1)Sc1ccccc1N2CC1CN2CCC1CC2 (configuration not stated) | 50.9% (active)
C=CCN1CC[C@]23CCCC[C@H]2[C@H]1Cc1ccc(O)cc13 | 3.5% (inactive)

Same assay, conditions: stimulation, at 2 µM, stronger effect = higher value

SMILES | nuclear beta-catenin stimulation
CC=CC1C(C(=O)OCc2c(F)c(F)c(COC)c(F)c2F)C1(C)C (configuration not stated) | -0.3%
COC(=O)C(Cl)C(=O)OC | 6.8%
CN1C[C@H](CNC(=O)OCc2ccccc2)C[C@@H]2c3cccc4c3c(cn4C)C[C@H]21 | 5.7%
COc1ccc2c(c1OC)C(=O)O[C@H]2[C@@H]1c2cc3c(cc2CCN1C)OCO3 | 7.9%
O=C1NCN(c2ccccc2)C12CCN(CCCOc1ccc(F)cc1)CC2 | 8.5%
CN(C)C(=S)SSC(=S)N(C)C | 48.7%
Fc1cc(Br)ccc1CBr | 13%
COC(=O)c1ccccc1C(=O)OC | -0.6%
CCOC(=O)c1ccccc1C(=O)OCC | -0.3%
COP(=S)(OC)Oc1ccc(Sc2ccc(OP(=S)(OC)OC)cc2)cc1 | -0.8%
ClC1=C(Cl)C2(Cl)C(CBr)CC1(Cl)C2(Cl)Cl (configuration not stated) | 5.3%
COc1cccc2c1C(=O)c1c(O)c3c(c(O)c1C2=O)C[C@@](O)(C(=O)CO)CC3OC1CC(N2CCOC(OC)C2)C(O)C(C)O1 (some centres not stated) | 47.6%
c1ccc2c(c1)Sc1ccccc1N2CC1CN2CCC1CC2 (configuration not stated) | -0.7%
C=CCN1CC[C@]23CCCC[C@H]2[C@H]1Cc1ccc(O)cc13 | 0.3%

Assay: stimulators of insulin release from INS-1E, primary screen, cell-based, 5 mM glucose, NPC library (AID 1117329;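 active = compound raises insulin release from rat beta cells at 5 mM glucose, no numeric limit stated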; also: reference of the scale not given here)
Conditions: rat INS-1E insulin secretion, at 10 µM, stronger effect = higher value

SMILES | insulin secretion stimulation
CC=CC1C(C(=O)OCc2c(F)c(F)c(COC)c(F)c2F)C1(C)C (configuration not stated) | 0.95% (inactive)
COC(=O)c1ccccc1C(=O)OC | 0.5% (inactive)
CCOC(=O)c1ccccc1C(=O)OCC | 2.85% (inactive)
COP(=S)(OC)Oc1ccc(Sc2ccc(OP(=S)(OC)OC)cc2)cc1 | 0.05% (inactive)
ClC1=C(Cl)C2(Cl)C(CBr)CC1(Cl)C2(Cl)Cl (configuration not stated) | 0.2% (inactive)
CC(C)(C)c1ccc(O)cc1 | 0% (inactive)
COc1cccc2c1C(=O)c1c(O)c3c(c(O)c1C2=O)C[C@@](O)(C(=O)CO)CC3OC1CC(N2CCOC(OC)C2)C(O)C(C)O1 (some centres not stated) | 1.1% (inactive)
c1ccc2c(c1)Sc1ccccc1N2CC1CN2CCC1CC2 (configuration not stated) | 11.5% (inactive)
C=CCN1CC[C@]23CCCC[C@H]2[C@H]1Cc1ccc(O)cc13 | 12.2% (inactive)

Assay: growth inhibition of GSK3B-pretreated HCT116 cells – cell-based, CellTiter-Glo, 0.2 to 20 µM (AID 1117336;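 active = compounds lowering colon cancer cell viability after pretreatment blocking the GSK3B kinase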)
Conditions: HCT116 viability after GSK3B inhibitor, at 20 µM, stronger effect = higher value

SMILES | viability decrease
COC(=O)C(Cl)C(=O)OC | 51.9% (active)
CN1C[C@H](CNC(=O)OCc2ccccc2)C[C@@H]2c3cccc4c3c(cn4C)C[C@H]21 | 93.3% (active)
COc1ccc2c(c1OC)C(=O)O[C@H]2[C@@H]1c2cc3c(cc2CCN1C)OCO3 | 19.2% (inactive)
O=C1NCN(c2ccccc2)C12CCN(CCCOc1ccc(F)cc1)CC2 | 84.2% (active)
CN(C)C(=S)SSC(=S)N(C)C | 65% (active)
Fc1cc(Br)ccc1CBr | 3.1% (inactive)
CC(C)(C)c1ccc(O)cc1 | -1.5% (inactive)

Assay: inhibition of endothelial tube formation, primary screen, imaging, VEGF stimulated, CD31 staining, tube area, NPC library (AID 1117340;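 active = compound that reduces growth-factor-driven endothelial tube area in a mixed cell culture, no cutoff stated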)
Conditions: VEGF-stimulated ADSC/ECFC co-culture, at 10 µM, stronger effect = higher value

SMILES | tube area decrease
CN(C)C(=S)SSC(=S)N(C)C | 39.3% (inactive)
Fc1cc(Br)ccc1CBr | -4.2% (inactive)
CC(C)(C)c1ccc(O)cc1 | -21.2% (inactive)

Assay: glucagon-like peptide 1 release enhancers, primary assay, NCI-H716 cell line, NPC library (AID 1117341;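 active = compound raises GLP1 secretion from the human gut endocrine cells, with no numeric limit stated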; also: reference of the scale not given here)
Conditions: NCI-H716 cells, at 10 µM, stronger effect = higher value

SMILES | GLP1 secretion stimulation
CC=CC1C(C(=O)OCc2c(F)c(F)c(COC)c(F)c2F)C1(C)C (configuration not stated) | -3.8% (inactive)
COC(=O)c1ccccc1C(=O)OC | -5.4% (inactive)
CCOC(=O)c1ccccc1C(=O)OCC | 0.4% (inactive)
COP(=S)(OC)Oc1ccc(Sc2ccc(OP(=S)(OC)OC)cc2)cc1 | -8.7% (inactive)
ClC1=C(Cl)C2(Cl)C(CBr)CC1(Cl)C2(Cl)Cl (configuration not stated) | 16.3% (inactive)
CC(C)(C)c1ccc(O)cc1 | 3.8% (inactive)
COc1cccc2c1C(=O)c1c(O)c3c(c(O)c1C2=O)C[C@@](O)(C(=O)CO)CC3OC1CC(N2CCOC(OC)C2)C(O)C(C)O1 (some centres not stated) | 7.5% (inactive)
c1ccc2c(c1)Sc1ccccc1N2CC1CN2CCC1CC2 (configuration not stated) | 26.8% (active)
C=CCN1CC[C@]23CCCC[C@H]2[C@H]1Cc1ccc(O)cc13 | 8.3% (inactive)
